According to PubChem BioAssay:

Target: Voltage-gated potassium channel subunit beta-2 (Rattus norvegicus) (UniProt P62483)
Test: enhancers of rat Kvbeta2 NADPH turnover – biochemical, NADPH fluorescence, primary screen (AID 623);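 also: fluorescence intensity change per second fitted from 20 to 320 s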
Conditions: Recombinant KvBeta, NADPH fluorescence decrease slope, 10 min; at 10 µM; hits give low values;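 active = NADPH fluorescence slope more negative than the mean of all samples by about 3 SD, 99.7% confidence; inactive = the rest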

Chain of Voltage-gated potassium channel subunit beta-2 (Rattus norvegicus) (P62483 whole entry, looked up): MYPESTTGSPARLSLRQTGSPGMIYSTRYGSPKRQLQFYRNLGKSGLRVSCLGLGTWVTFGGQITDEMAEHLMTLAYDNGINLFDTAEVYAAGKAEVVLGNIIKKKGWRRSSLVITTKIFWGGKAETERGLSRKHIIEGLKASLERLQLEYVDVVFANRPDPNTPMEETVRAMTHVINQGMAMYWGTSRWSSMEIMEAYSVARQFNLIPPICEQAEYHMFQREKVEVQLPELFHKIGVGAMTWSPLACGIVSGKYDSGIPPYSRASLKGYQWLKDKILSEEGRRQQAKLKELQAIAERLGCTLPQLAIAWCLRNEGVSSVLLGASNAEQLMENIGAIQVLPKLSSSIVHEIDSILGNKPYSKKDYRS

NADPH fluorescence slope, inactive:
CCOc1ccc2nc(SCc3ccc(C(=O)OC)o3)[nH]c2c1 2e-06
Cc1cc(C)nc(SCC(=O)Nc2ncc3c(n2)CCCC3=O)n1 -1.1e-05
O=C(Cn1cc2c(n1)CCCC2)NCCc1ccccc1 -2.6e-05
COc1ccc(-c2nnc(SCC(=O)Nc3sc4c(c3C#N)CCC4)n2CC2CCCO2)cc1 (stereo unspecified) -5.3e-05
O=C1c2ccccc2S(=O)(=O)N1Cc1nnc(-c2ccccc2Br)o1 -6e-05
O=C(CCc1ccccc1)Nc1ccncc1 -1.1e-05
CCCc1nnc(NC(=O)CCC(=O)N2CCN(CCOc3ccc(C)cc3)CC2)s1 6e-06
O=C(/C=C1\NC2(CCCC2)Cc2ccccc21)N1CCOCC1 -4.8e-05
Cn1cnc(S(=O)(=O)NCc2cccs2)c1 3.3e-05
CCOC(=O)c1oc2cccc(OC(C)=O)c2c1C -4.6e-05
CCC(C)(C)NC(=O)CN(Cc1ccc2c(c1)OCO2)C(=O)CCC(=O)Nc1ccccn1 -6.3e-05
Cc1ccc(C(=O)NC(Cc2c[nH]c3ccccc23)C(=O)O)o1 (stereo unspecified) 5.1e-05
Nc1cc(CN2C(=O)c3ccccc3C2=O)cc(Cl)c1O -5.2e-05
O=S(=O)(Nc1nc2ccccc2nc1NCc1ccco1)c1cccs1 -6.8e-05
COc1ccc(S(=O)(=O)Nc2cc(C)on2)cc1OC 9.2e-06
O=C(CSc1nccn1Cc1ccccc1)Nc1nccs1 -2.7e-05
